Screens from PubChem BioAssay.
BJeLR lethal: BJeLR cell viability loss; BJeLR (HRASV12) viability, CellTiter-Glo ATP luminescence, 48 h; 300,000 compounds, 0.17% hits; inhibition, % (no concentration beside the values); AID 1554; in the data active = inhibition above about 50%; inconclusive = no clear call, values can overlap the other calls
PfHsp40 rescue: compounds rescuing yeast from Plasmodium falciparum HSP40 toxicity. S. cerevisiae expressing PfHsp40, growth rescue, ATP luminescence. growth rescue, % at 12.5 µM. 340,000 compounds, 0.68% hits; in the data active = growth rescue above about 28%, passing the limit was not always enough; inconclusive = no clear call, values can overlap the other calls;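 also: yeast W303a lacking pdr1 and pdr3 grown in galactose medium; growth measured after three days at 30 °C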
RecA splice inh: blocks M. tuberculosis RecA intein splicing | AID 2221 | cell-free RecA intein splicing, fluorescence | 290,000 compounds, 0.75% hits | P9WHJ3 | inhibition, % (test concentration not listed); in the data active = inhibition above about 30%; inconclusive = no clear call, values can overlap the other calls
PrPC surface inh: reduces human prion protein on the cell surface; 370,000 compounds, 0.43% hits; inhibition, % at 13.8 µM; P04156; cell surface PrPC, TR-FRET read-out; in the data active = inhibition above about 24%
PriA SSB inh: K. pneumoniae PriA-SSBct interaction inhibition | AlphaScreen SSBct-PriA binding, biotinylated peptide | inhibition, % at 33 µM | 430,000 compounds, 0.6% hits | AID 1272365; in the data active = inhibition mostly above about 37%, no sharp cut-off; inactive = mostly below about 20%
PrP UTR inh: suppresses PrP 5' UTR mRNA reporter expression; cell-based PrP 5' UTR mRNA reporter, plate reader; inhibition, % (concentration not given with the values); 340,000 compounds, 0.35% hits; in the data active = inhibition above about 52%
PrP UTR cherry: prion 5' UTR mRNA inhibition, cherry-pick retest; shares compounds with PrP UTR inh; cell-based prion protein 5' UTR reporter, plate reader; inhibition, % at 2.5 µM; 1,100 compounds, 48% hits; AID 504592; in the data active = inhibition above about 54%; inconclusive = no clear call, values can overlap the other calls
PrPC TRFRET cf: confirmation of inhibitors of cell surface human prion protein; AID 743200; 1,500 compounds, 65% hits; shares compounds with PrPC surface inh; inhibition, % at 13.8 µM; cell surface PrPC level, TR-FRET; in the data active = inhibition above about 25%
LD9 cytotox: kills or reduces viability of LD9 cells in PrPc counter-screen; shares compounds with PrPC surface inh; LD9 cells cytotoxicity, luminescence viability; inhibition, % at 13.8 µM; 1,500 compounds, 29% hits; AID 743201; in the data active = inhibition above about 9.5%
Hits are given with their value; . = inactive; ? = inconclusive; / = not tested or not shown. Rows were chosen to be rich in hits. Some 1.9% of all compounds tested hit in one or more screens of this group.

SMILES	BJeLR lethal	PfHsp40 rescue	RecA splice inh	PrPC surface inh	PriA SSB inh	PrP UTR inh	PrPC TRFRET cf	LD9 cytotox	others
Cc1cc(C(=O)Nc2nc(-c3ccccc3)cs2)n(C)n1	/	/	/	/	.	/	/	/
CCCCC(=O)N(C)c1c(CC)nc2c(OCCC3CCCCC3)cccn12	/	/	/	.	/	/	/	/
CNc1ncc(C(=O)c2ccccc2)s1	.	.	.	.	.	.	/	/
Cc1ccccc1N1C(=O)CC(Sc2nnc(-c3ccccc3)o2)C1=O (stereo unspecified)	.	.	.	30	.	.	.	.
CC(C)C(=O)NC(c1ccc(Cl)cc1Cl)c1ccc2cccnc2c1O (stereo unspecified)	.	.	.	30	.	.	25	9.8
O=C(Nc1nc(-c2cccs2)cs1)c1ccc(Cl)s1	.	.	.	.	.	.	/	/
COC(=O)C12OCC34C(CC5C(C)=C(O)C(=O)CC5(C)C3C(O)C1O)OC(=O)C(OC(=O)/C=C(\C)C(C)C)C24 (stereo unspecified)	/	.	/	100	.	93	100	47	PrP UTR cherry=92
Cc1ccc(S(=O)(=O)n2c(C)nc3ccccc32)cc1	.	.	.	.	.	.	/	/
CCOC(=O)c1c(C)[nH]c2cc(Br)c(O)cc12	.	.	.	.	.	.	/	/
Cc1ccc(C(=O)Nc2nc(C(C)(C)C)cs2)s1	.	.	.	43	.	.	42	.
CC(=O)OC(C)(C)/C=C/C(=O)C(C)(O)C1[C@H](O)C[C@@]2(C)C3CC=C4C(CC[C@@H](O)C4(C)C)[C@]3(CO)C(=O)C[C@]12C (stereo partly specified)	.	.	.	30	.	81	33	.	PrP UTR cherry=90
COC(=O)C12OCC34C(CC5C(C)=C(O)C(=O)CC5(C)C3C(O)C1O)OC(=O)C(OC(=O)C=C(C)C)C24 (stereo unspecified)	/	.	/	100	.	83	101	35	PrP UTR cherry=86
CNc1ncc(C(=O)c2ccc(Br)cc2)s1	.	.	.	26	.	.	46	.
CCCCC(=O)N(C)c1c(CC)nc2c(OCC3CCCCC3)cccn12	/	/	/	31	/	/	.	.
CS(=O)(=O)c1cccc(C(=O)Nc2cccc(-c3nc4ccccc4[nH]3)c2)c1	.	.	.	129.0	.	.	.	20.4
O=C(COc1ccccc1F)NCCCN1CCN(c2ccccc2)CC1	/	/	/	/	.	/	/	/
c1ccc(Oc2ccc(-c3ccn[nH]3)cc2)cc1	.	.	.	.	.	.	/	/
Cc1cc(C)n(CC(=O)Nc2ccccc2Br)c(=O)c1C#N	/	/	/	/	.	/	/	/
Cc1ccc(-n2c(Cc3cccn3C)nnc2SCC(=O)Nc2ccc3c(c2)OCCO3)cc1	/	/	/	/	.	/	/	/
CCCC(=O)NC(c1ccccc1Cl)c1ccc2cccnc2c1O (stereo unspecified)	.	?	/	27	.	.	28	34
Cc1ccc(C2(COC(=O)C(C)C)CO2)c(OC(=O)C(C)C)c1 (stereo unspecified)	.	.	.	.	.	.	/	/
O=C(Sc1cccc2cccnc12)c1ccccc1Br	97	119	.	30	/	.	.	83
CCOC1=C/C(=C/c2c(N)n3nc(-c4ccccc4)sc3nc2=O)C=CC1=O	.	.	.	.	/	.	/	/
Cc1nn(-c2ccccc2Cl)c(Cl)c1C=NNc1nc2ccccc2s1	/	/	/	/	.	/	/	/
Fc1cccc2sc(Nc3nc4c(F)cccc4s3)nc12	.	.	.	37	.	.	70	.
SMILES	BJeLR lethal	PfHsp40 rescue	RecA splice inh	PrPC surface inh	PriA SSB inh	PrP UTR inh	PrPC TRFRET cf	LD9 cytotox	others
O=C(Nc1cnc(N2CCOCC2)nc1)c1ccc(Br)o1	/	/	/	/	.	/	/	/
CCOc1ccc(S(=O)(=O)N2C3CCC2CC(S(=O)(=O)c2ccccc2)C3)cc1 (stereo unspecified)	/	/	/	/	.	/	/	/
COc1cccc2cc(C(=O)C3=C(O)C(=O)N(CCN(C)C)C3c3ccc(Cl)cc3)oc12 (stereo unspecified)	.	.	.	41	.	.	52	.
Cc1c(C(=O)N2CCN(C(=O)c3ccco3)CC2)sc2nc(-c3cccc([N+](=O)[O-])c3)cn12	/	/	/	/	.	/	/	/
O=C(COc1ccc(F)cc1)NCc1ccnc(-c2cccs2)c1	/	/	/	/	.	/	/	/
Cc1cc2ccccc2n1CCNC(=O)C(C)(C)C	.	.	.	39	.	.	.	.
CCc1nc(SCC(=O)OC(C)C)c2ccccc2n1	.	.	.	83	.	.	97	.
COC(=O)c1ccc2c(=O)n(CC(=O)NC3CCCC3)c(=S)[nH]c2c1	/	/	/	/	.	/	/	/
CC(=O)N1CCN(c2cc(Nc3ccccn3)ncn2)CC1	/	/	/	/	.	/	/	/
NC(CCc1ccccc1)c1csc(NC(=O)Nc2ccccc2Oc2ccccc2)n1 (stereo unspecified)	/	/	/	50	/	/	34	.
COC(=O)c1cc(OCc2cccc(Cl)c2)c2cc(OC)c(OC)cc2n1	/	/	/	/	.	/	/	/
COc1ccc(Cn2cccc(NC(=O)Nc3cccc(OC)c3)c2=O)cc1	.	.	.	25	.	.	29	.
Cc1nc(N2CCN(C)CC2)nc(C)c1NC(=O)Nc1ccccc1F	/	/	/	/	.	/	/	/
O=C(NCc1ccco1)c1cccc(-c2nnc(-c3ccccc3)o2)c1	.	.	.	26.2	.	.	.	.
Cc1ccc2nc(NC(=S)NC(=O)c3ccco3)sc2c1	.	.	.	.	.	.	/	/
Cc1cc2ccccc2n1CCNC(=O)COc1ccccc1	.	.	.	42	49	.	37	.
O=S(=O)(c1ccccc1)N(CC(F)(F)F)c1ccc(C(O)(C(F)(F)F)C(F)(F)F)cc1	/	/	/	32.9	/	/	.	.
Cc1ccc(NC(=O)COc2ccc(Cl)cc2Cl)cc1N1CCCCC1=O	/	/	/	/	.	/	/	/
CC(C)(C)c1csc(NC(=O)c2ccc(Cl)s2)n1	.	.	.	40	.	.	45	.
CCC1(C)Cc2ccccc2-c2nc[nH]c(=O)c21 (stereo unspecified)	.	.	.	.	.	.	/	/
CCCn1c(N)c(C(=O)CSc2nncs2)c(=O)[nH]c1=O	/	.	/	55.2	.	.	66.8	.
Cc1ccc(NC(=O)CSc2ncnc3ccccc23)cc1S(=O)(=O)N1CCCCC1	.	.	.	48	.	.	76	.
O=C1NC(Cc2ccccc2)C(=O)Nc2ccc(Br)cc21 (stereo unspecified)	.	.	.	25	.	.	.	.
